Source: PubChem
rCAG binder: binders of r(CAG) RNA repeats, primary screen, biochemical, fluorescence. r(CAG) RNA repeat, TO-PRO-1 dye displacement fluorescence. inhibition, % at 3 µM. 370,000 tested, 1.3% active;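 active = inhibition above the plate cutoff, the mean of all test compounds on that plate plus 3 SD, cut at about 35% in these data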;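 also: 0% = DMSO alone and 100% = 100 µM mitoxantrone as full dye displacement; higher means more dye released from RNA so lower well fluorescence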
MsrA inh: bovine MsrA enzyme inhibitors, primary screen, biochemical, absorbance, HTS | Methionine sulfoxide reductase A (Bos taurus) | purified bovine MsrA, absorbance read-out | inhibition, % at 15.5 µM | 360,000 tested, 0.75% active;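 also: 0% = vehicle wells with enzyme and 100% = reference inhibitor wells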
MsrA act: bovine MsrA enzyme activators, primary screen, biochemical, absorbance, HTS | Methionine sulfoxide reductase A (Bos taurus) | purified bovine MsrA, absorbance read-out | activation, % at 10.6 µM | 360,000 tested, 0.3% active | AID 602163, 2012; in the data active = activation above about 7.5%;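 also: 0% = vehicle and 100% = reference activator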
NadD inh: inhibitors of S. aureus NadD, primary screen, biochemical, colorimetric, uHTS; AID 602399, 2012; 360,000 tested, 0.78% active; purified NadD enzyme, colorimetric absorbance read-out; inhibition, % at 20 µM; Nicotinate-nucleotide adenylyltransferase NadD (Staphylococcus aureus N315); in the data active = inhibition above about 26%
MsrA conf: bovine MsrA inhibitors, retest, confirmation, biochemical, absorbance, HTS. shares compounds with MsrA inh. purified bovine MsrA, absorbance read-out. inhibition, % at 15.5 µM. 2,300 tested, 41% active. AID 651822, 2012;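 also: coupled to thioredoxin reductase with NADPH and selenocystamine and DMSO as substrate; 0% = vehicle only and 100% = full effect of reference inhibitor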
An asterisk follows results filed as active; x = no result shown. A selection: hits, their analogues and other compounds. The true share with any hit is near 2.7%. Rule as the data show it, unless noted: active = inhibition above about 4.5%; inactive = the rest.

SMILES	rCAG binder	MsrA inh	MsrA act	NadD inh	MsrA conf
COc1ccc(/C=C(/C#N)C(=O)Nc2ccccc2C)cc1C(=O)O	6	5.6*	-2	-7	4
Nc1ccc(C=Cc2ccc(N)cc2)cc1	8	5.2*	-15	6	4
O=c1/c(=C/c2ccco2)sc2n1CN(c1ccccc1)CN=2	2	5.0*	-7	-2	6.1*
N#Cc1ccc(CSc2nnc(NC(=O)c3ccc(=O)[nH]c3)s2)cc1	8	6.0*	-2	-2	2
Cc1ccc(CN2CCN(c3cccc4[nH]ccc34)CC2)cc1	15	0	-2	-5	x
CCCc1nc(SCc2ccccn2)c2c(=O)n(C)c(=O)n(C)c2n1	1	11*	-3	-6	9.2*
C#CCN(CC=C)Cc1ccc(OC)cc1OC	1	x	x	x	x
O=C(/C=C/c1cccs1)c1ccc(N2CCOCC2)cc1	6	6.1*	-4	2	2
Cc1cn([C@H]2C[C@H](O)[C@@H](CNCc3cccn3-c3ccncc3)O2)c(=O)[nH]c1=O	1	-1	-1	3	x
CCc1cc2c(=O)c(-c3nc4ccccc4n3C)c(C)oc2c(CN2CCOCC2)c1O	1	5.0*	-10	-6	1
O=C(O)c1cccn2c(=O)c3ccccc3nc12	1	4.7*	-5	4	4
NS(=O)(=O)c1ccc(Nc2ccccc2)c([N+](=O)[O-])c1	1	4.9*	-11	-14	3
COc1ccc2c(c1)-c1c(sn(-c3ccccc3)c1=S)C(C)(C)N2	5	4.7*	-6	0	1
CC(C)C[C@@H](CN1CCC[C@@H]1CN1C(=S)NC[C@@H]1Cc1ccccc1)N1C[C@H](Cc2ccc(O)cc2)N(CC2CCCCC2)C1=S	10	1	0	-2	x
CCc1nnc(NC(=O)CCN2C(=O)/C(=C/c3cc(OC)c(OC)c(OC)c3)SC2=S)s1	7	0	0	11	x
CCOC(=O)/C(C#N)=C/Nc1cc(F)ccc1C	-5	5.8*	-6	-6	1
CCCCN(C)C(=O)C1CCN(c2ccc(S(=O)(=O)N3CCOCC3)cc2[N+](=O)[O-])CC1	-6	-1	-3	7	x
COc1ccc(OC)c(/C=N/Nc2nncn2/N=C/c2cc(OC)ccc2OC)c1	-2	4	3	13	x
CCn1cc(C(=O)N2CCN(c3ccc(OC)cc3)CC2)c2cc(OC)c(OC)cc2c1=O	-4	1	-4	-2	x
C(=N\n1cnnc1)/c1cn(-c2cccs2)nc1-c1ccccc1	2	4.8*	-3	2	3
O=C(NCC(=O)N1CCC2(CC1)NCCc1[nH]cnc12)c1ccccc1F	2	-1	-2	-4	x
Nc1nc(-c2ccc(Br)cc2)cs1	1	0	-13	2	x
COC(=O)c1ccc(N=NN2CCOCC2)cc1	-1	6.6*	-4	-2	2
N#Cc1ccc(CSc2nnc(NC(=O)c3ccc4ncsc4c3)s2)cc1	4	1	-8	9	x
O=C(CC1SC(=O)N(c2ccccc2)C1=O)Nc1ccccc1 (stereo unspecified)	26	0	-3	-4	x
SMILES	rCAG binder	MsrA inh	MsrA act	NadD inh	MsrA conf
CCN1C(=O)c2cccc3c(S(=O)(=O)N(C(C)=O)c4ccc(OC(C)=O)cc4)ccc1c23	2	3	0	-4	x
COc1ccc(C(=O)N/C(=C\c2cn(C)c3ccccc23)C(=O)NCCCN2CCOCC2)cc1	0	5.3*	-7	-10	3
COCCCNC(=S)N(CCCO)Cc1cc2cc3c(cc2[nH]c1=O)OCO3	0	2	-2	3	x
CCN(C[C@H]1N[C@@](Cc2ccccc2)(C(=O)OC)[C@H]2C(=O)N(C)C(=O)[C@@H]12)C(=O)Nc1ccc(Cl)cc1	-4	2	-2	0	x
Cc1nn(CCC(N)=S)c2nc(-c3cccs3)cc(C(F)(F)F)c12	1	4.8*	-3	-8	4
COc1cc(/C=N/NC(=O)c2cc3ccccc3cc2O)ccc1OCCN1CCCCC1	7	0	-2	24	x
O=S(=O)(CCN1CCCCC1)CCS(=O)(=O)CCN1CCCCC1	0	-1	-2	-4	x
